# According to PubChem BioAssay (EPA / NIEHS):
# Inconclusive results are not listed. Activity calls are given as the source filed them. Rule for the calls: active = hit-call score of the fitted dose curve at least 0.9, where 1 is the maximum; inconclusive = response in the unintended direction; inactive = score below 0.9.
# Test system: zebrafish Androgen Receptor (AR), gene 100005148
# Test: ATG_zfAR_XSP1: Attagene TRANS-FACTORIAL Multi-Species (XSP1) HepG2 Assay for zebrafish Androgen Receptor (AR) (AID 2283771)
# Method in brief: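 Gain-of-signal versus DMSO was measured as reporter transcripts quantified by RT-PCR, fluorescent labelling and capillary electrophoresis after 24 h chemical exposure. The cells were HepG2 expressing a chimeric zebrafish AR-GAL4, co-stimulated with 3 nM 6-alpha-fluorotestosterone.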
SMILES,outcome,AC50
Clc1ccc(C(c2ccc(Cl)cc2)C(Cl)(Cl)Cl)cc1,inactive,
CCCCCOC(=O)c1ccccc1C(=O)OCCCCC,inactive,
CCC[CH2][Sn]([Cl])([CH2]CCC)[CH2]CCC,inactive,
C[C@]12C=CC3=C4CCC(=O)C=C4CC[C@H]3[C@@H]1CC[C@@H]2O,,0.0325 µM (active)

# Target: zebrafish Estrogen Receptor (ESR1), esr1 (gene 259252) (UniProt P57717)
# Test: ATG_zfER1_XSP1: Attagene TRANS-FACTORIAL Multi-Species (XSP1) HepG2 Assay for zebrafish Estrogen Receptor (ESR1) (AID 2283772)
# Method in brief: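 HepG2 cells transiently transfected with a GAL4-UAS reporter and chimeric zebrafish ER-Gal4, dosed 24 h with 3 nM 6-alpha-fluorotestosterone present. Reporter mRNA measured by RT-PCR and capillary electrophoresis; gain of signal versus DMSO.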
# Chain of zebrafish Estrogen Receptor (ESR1), esr1 (gene 259252) (P57717 whole entry, looked up): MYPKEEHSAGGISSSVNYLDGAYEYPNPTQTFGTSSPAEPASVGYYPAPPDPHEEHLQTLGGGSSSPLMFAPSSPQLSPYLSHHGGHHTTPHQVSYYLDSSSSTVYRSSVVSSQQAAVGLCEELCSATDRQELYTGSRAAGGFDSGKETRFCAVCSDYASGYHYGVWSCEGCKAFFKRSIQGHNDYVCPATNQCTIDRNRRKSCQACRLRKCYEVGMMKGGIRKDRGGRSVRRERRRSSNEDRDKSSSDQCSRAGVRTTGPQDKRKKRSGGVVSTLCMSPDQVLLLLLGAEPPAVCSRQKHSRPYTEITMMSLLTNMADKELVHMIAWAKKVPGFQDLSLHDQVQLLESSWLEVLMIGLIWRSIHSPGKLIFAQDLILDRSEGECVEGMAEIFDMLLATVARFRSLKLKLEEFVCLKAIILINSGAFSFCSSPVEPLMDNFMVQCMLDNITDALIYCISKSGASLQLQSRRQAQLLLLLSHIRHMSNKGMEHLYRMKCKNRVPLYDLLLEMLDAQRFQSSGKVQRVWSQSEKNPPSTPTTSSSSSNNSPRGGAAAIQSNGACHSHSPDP
SMILES,AC50,outcome
CCCCOC(=O)c1ccccc1C(=O)OCc1ccccc1,26.6 µM (active),
Clc1ccc(C(c2ccc(Cl)cc2)C(Cl)(Cl)Cl)cc1,41.7 µM (active),
CCCCCOC(=O)c1ccccc1C(=O)OCCCCC,,inactive
Clc1ccc(C(c2ccc(Cl)cc2)C(Cl)Cl)cc1,,inactive
C[C@]12C=CC3=C4CCC(=O)C=C4CC[C@H]3[C@@H]1CC[C@@H]2O,,inactive

# Test system: zebrafish Estrogen Receptor (ESR2B), gene 317733
# Test: ATG_zfER2b_XSP1: Attagene TRANS-FACTORIAL Multi-Species (XSP1) HepG2 Assay for zebrafish Estrogen Receptor (ESR2B) (AID 2283773)
# Method in brief: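 Multiplexed TRANS format in transfected HepG2 liver cells, chimeric NR-Gal4 from zebrafish ESR2B. 24 h dosing; medium contains 3 nM 6-alpha-fluorotestosterone. mRNA induction by RT-PCR/CE, positive direction vs DMSO.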
SMILES,AC50,outcome
CCCCOC(=O)c1ccccc1C(=O)OCc1ccccc1,6.82 µM (active),
Clc1ccc(C(c2ccc(Cl)cc2)C(Cl)(Cl)Cl)cc1,1.95 µM (active),
CCCCCOC(=O)c1ccccc1C(=O)OCCCCC,40.7 µM (active),
CCC[CH2][Sn]([Cl])([CH2]CCC)[CH2]CCC,,inactive
Clc1ccc(C(c2ccc(Cl)cc2)C(Cl)Cl)cc1,7.14 µM (active),
C[C@]12C=CC3=C4CCC(=O)C=C4CC[C@H]3[C@@H]1CC[C@@H]2O,,inactive

# Test system: frog Estrogen Receptor (ESR2), gene 100174814
# Test: ATG_frER2_XSP1: Attagene TRANS-FACTORIAL Multi-Species (XSP1) HepG2 Assay for frog Estrogen Receptor (ESR2) (AID 2283774)
# Method in brief: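 HepG2, transient MRTU transfection (GAL4-UAS reporters, exogenous NR-Gal4 chimeras); 24 h compound exposure; 3 nM 6α-fluorotestosterone co-added; total RNA → RT-PCR → 6-FAM primer extension → HpaI → CE. Positive direction vs DMSO.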
row,SMILES,AC50
1,CCCCOC(=O)c1ccccc1C(=O)OCc1ccccc1,9.27 µM (active)
2,Clc1ccc(C(c2ccc(Cl)cc2)C(Cl)(Cl)Cl)cc1,4.09 µM (active)
3,CCCCCOC(=O)c1ccccc1C(=O)OCCCCC,27.3 µM (active)
4,CCC[CH2][Sn]([Cl])([CH2]CCC)[CH2]CCC,0.528 µM (active)
5,Clc1ccc(C(c2ccc(Cl)cc2)C(Cl)Cl)cc1,6.82 µM (active)

# Test system: not listed separately
# Test: ACEA_AR_agonist_AUC_viability: ACEA Biosciences xCELLigence Real-Time Cell Analysis on Androgen Receptor Agonism for Viability (AID 2283775);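 for AC50: viability read 80 hours after compound addition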
# Method in brief: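 22Rv1 cells; impedance growth kinetics; 8-pt 1:4 dilutions from 100 uM top final, ≤0.5% DMSO; n = 2; 80 h read; AUC viability, loss-of-signal vs DMSO.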
SMILES,outcome,AC50
ClCCOCCCl,inactive,
CCC(C)c1ccc(O)cc1 (stereo unspecified),,50 µM (active)
CCCCOC(=O)c1ccccc1C(=O)OCc1ccccc1,,50 µM (active)
CCCSC(=O)N(CCC)CCC,inactive,
Clc1ccc(C(c2ccc(Cl)cc2)C(Cl)(Cl)Cl)cc1,,8.63 µM (active)
CO[C@@H]1[C@H](OC(=O)NC(=O)CCl)CC[C@]2(CO2)[C@H]1[C@@]1(C)O[C@@H]1CC=C(C)C,,0.00152 µM (active)
ClC1=C(Cl)[C@]2(Cl)[C@H]3[C@H]([C@@H]4C=C[C@H]3C4)[C@@]1(Cl)C2(Cl)Cl,,18.1 µM (active)
Nc1ccc(Cc2ccc(N)cc2)cc1,inactive,
CCOc1cccc(C2(N3CCN(c4ccccc4)CC3)CCC(C)CC2)c1 (stereo unspecified),inactive,
O=C(Oc1ccc(Br)cc1)N1CCN2CCC1CC2,,72.1 µM (active)
CC(C)(C)C(O)(CCc1ccc(Cl)cc1)Cn1cncn1 (stereo unspecified),,87 µM (active)
c1ccc2c(c1)oc1ccccc12,inactive,
CCCCCOC(=O)c1ccccc1C(=O)OCCCCC,,30 µM (active)
Cn1cc(-c2ccccc2)c(=O)c(-c2cccc(C(F)(F)F)c2)c1,,50 µM (active)
Cc1ccc(N=C=O)cc1N=C=O,,25.1 µM (active)
COC(=O)Nc1nc2ccccc2[nH]1,,50 µM (active)
c1ccc(C2CO2)cc1 (stereo unspecified),inactive,
Nc1cc(Cl)cc(C(=O)O)c1Cl,inactive,

SMILES,outcome,AC50
CCCCCCCCCCCCCN1CC(C)OC(C)C1 (stereo unspecified),inactive,
C=CCc1ccc2c(c1)OCO2,inactive,
CC(O)CCO (stereo unspecified),inactive,
Cc1ccc(N)cc1,inactive,
COP(=S)(OC)SCN1C(=O)c2ccccc2C1=O,,79.7 µM (active)
CC(C)(OOC(C)(C)c1ccccc1)c1ccccc1,,17.2 µM (active)
CN(C)c1ccccc1,inactive,
Cc1ccc([N+](=O)[O-])cc1,inactive,
CN(C)c1ccc(C(=O)c2ccc(N(C)C)cc2)cc1,,9.27 µM (active)
CCC12COCN1COC2,inactive,
[As]#[In],inactive,
O=C(N[C@H](c1ccccc1)[C@@H]1CN2CCC1CC2)c1c(Cl)ccc(C(F)(F)F)c1Cl,,62.8 µM (active)
[O-][Cl+]O,inactive,
O=[N+]([O-])c1ccc(Oc2ccc(Cl)cc2Cl)cc1,,84.9 µM (active)
CCCCCCCCn1sccc1=O,,18.5 µM (active)
O=C(Nc1ccccc1)c1ccccc1I,inactive,
CCC[CH2][Sn]([Cl])([CH2]CCC)[CH2]CCC,,0.567 µM (active)
Clc1ccc(C(c2ccc(Cl)cc2)C(Cl)Cl)cc1,,21.3 µM (active)
